In PubChem BioAssay (NCI):
The panel holds about 83,000 compounds, 20% with a hit somewhere; the sample as a whole holds those more often.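 The test compound was applied at a single concentration to cells in 96-well plates for 48 hours, and percent growth was recorded.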 Unmarked numbers belong to inactive results. Active and inactive are the calls of the source. How the source made its calls: active means growth percent below 10; inactive means the rest.

What was measured:
Assay in all cases: NCI-60 one-dose screen, 48 h (100 = growth as untreated, 0 = no growth, -100 = all killed)
Conditions in all cases: 10 µM unless noted
[1] = system: SR leukemia
[2] = system: RPMI-8226 leukemia
[3] = system: OVCAR-8 ovarian
[4] = system: OVCAR-5 ovarian
[5] = system: SK-OV-3 ovarian
[6] = system: IGROV1 ovarian
[7] = system: OVCAR-3 ovarian
[8] = system: HS 578T breast
[9] = system: NCI/ADR-RES ovarian
[10] = system: OVCAR-4 ovarian

Compound	growth [1]	growth [2]	growth [3]	growth [4]	growth [5]	growth [6]	growth [7]	growth [8]	growth [9]	growth [10]
CN(C)CCCOc1ccc(C(=C(c2ccccc2)C2CCCC2)c2ccc(OCCCN(C)C)cc2)cc1	-37% (active)	-32.1% (active)	-84.2% (active)	-92.9% (active)	-86.4% (active)	-84.7% (active)	-91.7% (active)	-60.7% (active)	-80% (active)	
OCC(Nc1ncnc2ccc(-c3cnc4cnccn34)cc12)c1ccccc1 (stereo not drawn)	73.5%	62.5%	79.7%	83.8%	80.9%	39.1%	71.9%	84.1%	90.3%	
CN1CCN(c2ccc(Nc3nc(NCCCNS(=O)(=O)c4ccccc4)c4sccc4n3)cc2)CC1	2.4% (active)	14.6%	65.8%	78.3%	122%	79.7%	74.3%	80.3%	86.4%	
O=C1C(SCc2ccccc2)=C(Cl)CN1c1ccccc1	18.5%	83.9%	101%	97.5%	126%	103%		104%	102%	103%
O=C1[C@@H]2Cc3c([nH]c4ccccc34)[C@@H](c3ccc(Cl)cc3)N2C(=O)CN1C1CCN(Cc2c(F)cccc2F)CC1	-4.42% (active)	12.5%	43.7%	59.4%	68.5%	25.6%		53.8%	42.5%	44.8%
Cn1cc(-c2cc3ncnc(Nc4ccc(NC(=O)Nc5cc(C(C)(C)C)on5)cc4)c3s2)cn1	22.3%	5.73% (active)	44.2%	30.4%	20.4%	19.8%	54.9%	14.9%	61.6%	
O=C(/C=C/c1ccccc1)c1cccc(O)c1	67.5%	-17.9% (active)	92.3%	101%	107%	97.8%	106%	114%	107%	
Cc1ccccc1N1CCN(C2=C(Cl)C(=O)c3ncccc3C2=O)CC1	-24.1% (active)	11.5%	70%	98.4%	95.8%	77.3%		57.4%	73.7%	59%
COc1ccc2c(c1)c(/C=N/Nc1ccnc3cc(Cl)ccc13)cn2C	-22.6% (active)	-43% (active)	-66.8% (active)	-87.3% (active)	-89.2% (active)	-82% (active)		-53.1% (active)	-71.1% (active)	-76.7% (active)
CCCCCc1ccc(S(=O)(=O)Nc2cc(-c3csc(N)n3)ccc2OC)cc1	98.9%	78.2%	95.9%	110%	127%	84.5%		97.1%	88%	100%
Nc1cc(C(=O)N/N=C\c2ccc(OC(F)F)c(OC3CCCC3)c2)nn1CC(O)c1ccccc1 (stereo not drawn)	88.1%	87.5%	96.9%	108%	105%	108%		109%	109%	91.4%
CCCCc1nc2c(N)nc3ccccc3c2n1Cc1ccc(OC)cc1	46.2%	34.1%	67.4%	82.4%	74.8%	56.8%		79.8%	59.2%	58.1%
Brc1cc(-c2cc(-c3ccc4c(c3)OC=CO4)[nH]n2)cs1	60.9%	81%	99.4%	115%	86%	66.1%		90%	65.4%	97%
CCN(CC)c1ccc(/C=N/NC(=O)c2ccc(NS(C)(=O)=O)cc2)cc1	13.5%	42%	9.7% (active)		35.4%	21.2%		65.6%	58.3%	35.6%
CSc1ccc(/C(=N/N=C(N)N)c2ccc(Cl)cc2)cc1	-15.7% (active)	6.98% (active)	-18.4% (active)		24.7%	4.76% (active)		4% (active)	-3.46% (active)	57%
O=C(Nc1cc(C(F)(F)F)cc(C(F)(F)F)c1)Nc1ccc2oc(=O)ccc2c1	14%	-21.5% (active)	14.2%		-1.5% (active)	17.3%		36.8%	4.16% (active)	32.6%
O=C(O)c1ccc(-n2c(=O)n(-c3cccc(C(F)(F)F)c3)c(=O)c3cc(-c4ccc(F)cc4F)ccc32)cc1	8.91% (active)	-7.92% (active)	13.9%		2.5% (active)	17.8%		-4.81% (active)	3.12% (active)	31.2%
Cc1ccc(Nc2nc(SC(C)C)nc(-c3ccccc3)c2C#N)cc1	102%	99%	97%	81.8%	96.2%	91%		87.8%	92.2%	
O=C(N/N=C\c1ccc(F)cc1)c1ccc2nc(-c3ccc(Br)cc3)[nH]c2c1	41.3%	63.5%	27.4%	63.3%	90.9%	3.87% (active)		36.1%	68.2%	
C=CCSC1=NC2C(N(CC)C(=O)N2CC)N1/N=C/C=C/c1ccccc1OC (stereo not drawn)	16.9%	53.7%	83.5%		99.8%	69%	54.6%	82.4%	53.3%	79.9%
CN(C)c1ccc(-c2cc(-c3c[nH]c4ccccc34)nc(N)c2C#N)cc1	9.16% (active)	4.44% (active)	25.6%		30.9%	42.2%		35.6%	14.9%	69.5%
COCCOc1ccc2ncc(C#Cc3cncc(C(=O)Nc4ccc(CN5CCN(C)CC5)c(C(F)(F)F)c4)c3)n2n1	0.746% (active)	23.4%	24.4%	21.8%	24%	9.76% (active)		-13.3% (active)	3.81% (active)	
C#Cc1nc(/C=C\CCCCCCC(=O)NO)cs1	-19.7% (active)	-1.07% (active)	40.9%		91.6%	-68.2% (active)		64.9%	13.1%	69.9%
Cc1[nH]c(C(=O)Nc2ccc(C(N)=O)cc2N2CCOC(C)C2)c(Cl)c1Cl (stereo not drawn)	101%	107%	96.8%		102%	92.2%	109%	94.7%	93.7%	97.9%
C=C(C)[C@@H]1CC[C@]2(C(=O)N3CCN(C)CC3)CC[C@]3(C)[C@H](CC[C@@H]4[C@@]5(C)CC[C@H](OP(=O)(OCC)OCC)C(C)(C)[C@@H]5CC[C@]43C)[C@@H]12	-26.6% (active)	35.2%	84.3%		104%	92.9%	100%	87.6%	82.4%	
COc1ccc(NC(=O)CCCCCCNC(=O)C(O)(O)C(F)(F)F)cc1	15%	25.1%	22.3%		4.07% (active)	62.4%	49.1%	56.9%	49.8%	77.7%
CCCN1C=C/C(=C\C(=O)n2ccc3ccccc32)c2ccccc21	55.9%	69.3%	95.6%		70.2%	59.1%	87.3%	101%	88.7%	49.9%
